This is part of a sample that, as a whole, favours compounds with a hit. Of some 79,000 tested, about 15% had one in any assay. Unmarked numbers belong to inactive results. Active and inactive are the calls of the source. Cut-off read from the data, not from the text of the source: active = growth inhibition above about 70%; inactive = the rest.
Assays:
[1] = NCI Yeast Anticancer Drug Screen. Data for the rad52 strain (AID 147);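 note: 0% = growth of vehicle-treated control cultures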; conditions: S. cerevisiae rad52 mutant growth inhibition, active compounds read high
How it was run: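 DNA repair-defective yeast; compound exposure; growth scored against vehicle controls.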

[2] = NCI Yeast Anticancer Drug Screen. Data for the wt1 strain (AID 149);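 note: 0% = growth of vehicle-treated wt1 cultures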; conditions: S. cerevisiae wt1 strain (SPY 50644) growth inhibition, active compounds read high
How it was run: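 Readout: yeast growth inhibition, normalised to vehicle controls, in the wt1 strain exposed to test compounds.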

[3] = NCI Yeast Anticancer Drug Screen. Data for the rad50EPP+ strain (AID 151);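 note: 0% = growth of vehicle-treated control cultures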; conditions: S. cerevisiae rad50 mutant strain, active compounds read high
How it was run: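 rad50EPP+ yeast treated with test compounds. Readout: growth vs vehicle control.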

[4] = NCI Yeast Anticancer Drug Screen. Data for the mgt1 strain (AID 153); conditions: S. cerevisiae mgt1 mutant growth inhibition, active compounds read high
How it was run: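 Growth inhibition relative to vehicle controls was scored for the mgt1 yeast strain after compound exposure.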

[5] = NCI Yeast Anticancer Drug Screen. Data for the rad50 strain (AID 155);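 note: 0% = growth of vehicle-only cultures of the same strain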; conditions: S. cerevisiae rad50 strain growth inhibition, active compounds read high
How it was run: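 Compounds were tested on a yeast strain with an engineered DNA damage repair alteration; the reported value is growth inhibition normalised to vehicle treatment.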

[6] = NCI Yeast Anticancer Drug Screen. Data for the mec2-1 strain (AID 157); conditions: S. cerevisiae mec2-1 strain, active compounds read high
How it was run: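 Growth inhibition is read against vehicle-treated controls after compound exposure of the mec2-1 yeast strain, which is defective in DNA damage repair or cell cycle control.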

[7] = NCI Yeast Anticancer Drug Screen. Data for the rad14 strain (AID 159);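 note: 0% = growth of vehicle-treated control cultures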; conditions: S. cerevisiae rad14 strain growth inhibition, active compounds read high
How it was run: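 Compound-treated yeast with a defined DNA-repair lesion; growth inhibition normalised to vehicle-treated cultures.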

[8] = NCI Yeast Anticancer Drug Screen. Data for the sgs1 mgt1 strain (AID 161);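 note: 0% = growth of cultures given vehicle only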; conditions: S. cerevisiae sgs1 mgt1 strain, active compounds read high
How it was run: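 This yeast growth screen uses a strain with defined DNA-repair lesions; compound-treated growth is compared with vehicle-treated growth.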

[9] = NCI Yeast Anticancer Drug Screen. Data for the CLN2oe strain (AID 163);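 note: 0% = growth of vehicle-only control cultures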; conditions: S. cerevisiae CLN2oe strain, active compounds read high
How it was run: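 Compound-treated yeast; growth vs vehicle ctrl = % inhibition. Genetically altered strain (cell-cycle control).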

[10] = NCI Yeast Anticancer Drug Screen. Data for the cln2 rad14 strain (AID 165);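 note: 0% = growth equal to vehicle treated cultures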; conditions: S. cerevisiae cln2 rad14 strain, active compounds read high
How it was run: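 Growth inhibition, relative to vehicle-treated controls, is the read-out. The test organism is a yeast strain with defined genetic alterations, cln2 rad14.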

[11] = NCI Yeast Anticancer Drug Screen. Data for the bub3 strain (AID 167); conditions: S. cerevisiae bub3 mutant strain, active compounds read high
How it was run: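 Growth of a checkpoint-deficient yeast mutant is measured after compound exposure. Values represent inhibition relative to vehicle.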

[12] = NCI Yeast Anticancer Drug Screen. Data for the wt2 strain (AID 169);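 note: 0% = growth of vehicle-treated yeast cultures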; conditions: S. cerevisiae wt2 strain growth inhibition, active compounds read high
How it was run: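 Compound exposure of yeast; growth compared with vehicle controls; inhibition reported.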

[13] = NCI Yeast Anticancer Drug Screen. Data for the mlh1 strain (AID 171);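 note: 0% = growth of vehicle-treated control cultures of the same strain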; conditions: S. cerevisiae mlh1 strain growth inhibition, active compounds read high
How it was run: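 Compounds are applied to a genetically altered yeast strain, and its growth is compared with that of vehicle-treated cultures to give percent inhibition.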

[14] = NCI Yeast Anticancer Drug Screen. Data for the sgs1 strain (AID 173);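 note: 0% = growth of vehicle-only control cultures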; conditions: S. cerevisiae sgs1 mutant, active compounds read high
How it was run: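 Compounds applied to genetically altered yeast; growth compared with vehicle-treated cultures to give % inhibition.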

[15] = NCI Yeast Anticancer Drug Screen. Data for the mlh1 rad18 strain (AID 175); conditions: S. cerevisiae mlh1 rad18 strain growth inhibition, active compounds read high
How it was run: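 Cells of a genetically altered yeast strain, deficient in DNA damage repair, were treated with compound. Their growth was then compared with that of vehicle-treated cultures to give inhibition.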

[16] = NCI Yeast Anticancer Drug Screen. Data for the rad18 strain (AID 177); conditions: S. cerevisiae rad18 mutant growth inhibition, active compounds read high
How it was run: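 Compounds are applied to a repair-deficient yeast strain, and growth is compared with that of vehicle-treated cultures to give percent inhibition.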

[17] = at 5.0 µM (retest, dose inferred, filed as 0.5)
[18] = at 50.0 µM (retest, dose inferred, filed as 5.0)

SMILES: CC(=O)OC1CCC2(C)C(=CC(C3C=C4CC(OC(C)=O)CCC4(C)C4=C3C3CC5OC6(CCC(C)CO6)C(C)C5C3(C)CC4)C3=C2CCC2(C)C3CC3OC4(CCC(C)CO4)C(C)C32)C1 (stereo unspecified)
- growth inhibition ([1]; at 1.2 µM): 0%
- growth inhibition ([1]; at 3.7 µM): 3%
- growth inhibition ([1]; at 11.0 µM): 7%
- growth inhibition ([1]; at 33.0 µM): 20%
- growth inhibition ([1]; at 100.0 µM): 88% (active)
- growth inhibition ([2]; at 1.2 µM): 1%
- growth inhibition ([2]; at 3.7 µM): -1%
- growth inhibition ([2]; at 11.0 µM): 0%
- growth inhibition ([2]; at 33.0 µM): 9%
- growth inhibition ([2]; at 100.0 µM): 11%
- growth inhibition ([3]; at 1.2 µM): 1%
- growth inhibition ([3]; at 3.7 µM): 2%
- growth inhibition ([3]; at 11.0 µM): 25%
- growth inhibition ([3]; at 33.0 µM): 65%
- growth inhibition ([3]; at 100.0 µM): 76% (active)
- growth inhibition ([4]; at 1.2 µM): 1%
- growth inhibition ([4]; at 3.7 µM): -3%
- growth inhibition ([4]; at 11.0 µM): -2%
- growth inhibition ([4]; at 33.0 µM): 24%
- growth inhibition ([4]; at 100.0 µM): 83% (active)
- growth inhibition ([5]; at 1.2 µM): 0%
- growth inhibition ([5]; at 3.7 µM): 1%
- growth inhibition [5, 17]: -7%
- growth inhibition ([5]; at 11.0 µM): 2%
- growth inhibition ([5]; at 33.0 µM): 6%
- growth inhibition [5, 18]: 45%
- growth inhibition ([5]; at 50.0 µM): 91.3% (active)
- growth inhibition ([5]; at 100.0 µM): 64%
- growth inhibition ([6]; at 1.2 µM): -2%
- growth inhibition ([6]; at 3.7 µM): 0%
- growth inhibition [6, 17]: -12%
- growth inhibition ([6]; at 11.0 µM): 1%
- growth inhibition ([6]; at 33.0 µM): 9%
- growth inhibition [6, 18]: 33%
- growth inhibition ([6]; at 50.0 µM): 45%
- growth inhibition ([6]; at 100.0 µM): 75% (active)
- growth inhibition ([7]; at 1.2 µM): 1%
- growth inhibition ([7]; at 3.7 µM): 0%
- growth inhibition ([7]; at 11.0 µM): 4%
- growth inhibition ([7]; at 33.0 µM): 13%
- growth inhibition ([7]; at 100.0 µM): 84% (active)
- growth inhibition [8, 17]: -10%
- growth inhibition [8, 18]: 64%
- growth inhibition ([8]; at 50.0 µM): 90.7% (active)
- growth inhibition ([9]; at 1.2 µM): -3%
- growth inhibition ([9]; at 3.7 µM): -8%
- growth inhibition ([9]; at 11.0 µM): -8%
- growth inhibition ([9]; at 33.0 µM): -7%
- growth inhibition ([9]; at 100.0 µM): 53%
- growth inhibition [10, 17]: 37%
- growth inhibition [10, 18]: 60%
- growth inhibition ([10]; at 50.0 µM): -4.25%
- growth inhibition ([11]; at 1.2 µM): 0%
- growth inhibition ([11]; at 3.7 µM): -1%
- growth inhibition [11, 17]: -2%
- growth inhibition ([11]; at 11.0 µM): -3%
- growth inhibition ([11]; at 33.0 µM): 2%
- growth inhibition [11, 18]: 69%
- growth inhibition ([11]; at 50.0 µM): 74.2% (active)
- growth inhibition ([11]; at 100.0 µM): 61%
- growth inhibition ([12]; at 1.2 µM): -2%
- growth inhibition ([12]; at 3.7 µM): -3%
- growth inhibition ([12]; at 11.0 µM): -1%
- growth inhibition ([12]; at 33.0 µM): 25%
- growth inhibition ([12]; at 100.0 µM): 93% (active)
- growth inhibition ([13]; at 1.2 µM): -1%
- growth inhibition ([13]; at 3.7 µM): 0%
- growth inhibition ([13]; at 11.0 µM): 0%
- growth inhibition ([13]; at 33.0 µM): 12%
- growth inhibition ([13]; at 100.0 µM): 69%
- growth inhibition ([14]; at 1.2 µM): -4%
- growth inhibition ([14]; at 3.7 µM): -5%
- growth inhibition ([14]; at 11.0 µM): 3%
- growth inhibition ([14]; at 33.0 µM): 25%
- growth inhibition ([14]; at 100.0 µM): 72% (active)
- growth inhibition [15, 17]: -28%
- growth inhibition [15, 18]: 88% (active)
- growth inhibition ([15]; at 50.0 µM): 82.5% (active)
- growth inhibition ([16]; at 1.2 µM): -1%
- growth inhibition ([16]; at 3.7 µM): -3%
- growth inhibition ([16]; at 11.0 µM): -3%
- growth inhibition ([16]; at 33.0 µM): 8%
- growth inhibition ([16]; at 100.0 µM): 51%

SMILES: N#CC(C#N)=NNc1ccc(S(=O)(=O)O)cc1
- growth inhibition ([1]; at 1.2 µM): -6%
- growth inhibition ([1]; at 3.7 µM): 3%
- growth inhibition ([1]; at 11.0 µM): 4%
- growth inhibition ([1]; at 33.0 µM): 14%
- growth inhibition ([1]; at 100.0 µM): 4%
- growth inhibition ([2]; at 1.2 µM): -19%
- growth inhibition ([2]; at 3.7 µM): -18%
- growth inhibition ([2]; at 11.0 µM): -19%
- growth inhibition ([2]; at 33.0 µM): -14%
- growth inhibition ([2]; at 100.0 µM): -3%
- growth inhibition ([3]; at 1.2 µM): 2%
- growth inhibition ([3]; at 3.7 µM): 2%
- growth inhibition ([3]; at 11.0 µM): 19%
- growth inhibition ([3]; at 33.0 µM): -4%
- growth inhibition ([3]; at 100.0 µM): 9%
- growth inhibition ([4]; at 1.2 µM): 3%
- growth inhibition ([4]; at 3.7 µM): 1%
- growth inhibition ([4]; at 11.0 µM): -3%
- growth inhibition ([4]; at 33.0 µM): 7%
- growth inhibition ([4]; at 100.0 µM): 9%
- growth inhibition ([5]; at 1.2 µM): -20%
- growth inhibition ([5]; at 3.7 µM): -27%
- growth inhibition [5, 17]: 85% (active)
- growth inhibition ([5]; at 11.0 µM): -25%
- growth inhibition ([5]; at 33.0 µM): -26%
- growth inhibition [5, 18]: 99% (active)
- growth inhibition ([5]; at 50.0 µM): 19.3%
- growth inhibition ([5]; at 100.0 µM): -9%
- growth inhibition ([6]; at 1.2 µM): -20%
- growth inhibition ([6]; at 3.7 µM): -22%
- growth inhibition [6, 17]: 93% (active)
- growth inhibition ([6]; at 11.0 µM): -29%
- growth inhibition ([6]; at 33.0 µM): -24%
- growth inhibition [6, 18]: 99% (active)
- growth inhibition ([6]; at 50.0 µM): 17.7%
- growth inhibition ([6]; at 100.0 µM): -28%
- growth inhibition ([7]; at 1.2 µM): 11%
- growth inhibition ([7]; at 3.7 µM): 13%
- growth inhibition ([7]; at 11.0 µM): 3%
- growth inhibition ([7]; at 33.0 µM): 2%
- growth inhibition ([7]; at 100.0 µM): 23%
- growth inhibition [8, 17]: -2%
- growth inhibition [8, 18]: 32%
- growth inhibition ([8]; at 50.0 µM): 22.8%
- growth inhibition ([9]; at 1.2 µM): -17%
- growth inhibition ([9]; at 3.7 µM): -12%
- growth inhibition ([9]; at 11.0 µM): -11%
- growth inhibition ([9]; at 33.0 µM): -19%
- growth inhibition ([9]; at 100.0 µM): -24%
- growth inhibition [10, 17]: 0%
- growth inhibition [10, 18]: 23%
- growth inhibition ([10]; at 50.0 µM): 17.9%
- growth inhibition ([11]; at 1.2 µM): -30%
- growth inhibition ([11]; at 3.7 µM): -29%
- growth inhibition [11, 17]: 17%
- growth inhibition ([11]; at 11.0 µM): -30%
- growth inhibition ([11]; at 33.0 µM): -29%
- growth inhibition [11, 18]: 28%
- growth inhibition ([11]; at 50.0 µM): 24.1%
- growth inhibition ([11]; at 100.0 µM): -26%
- growth inhibition ([12]; at 1.2 µM): -15%
- growth inhibition ([12]; at 3.7 µM): -18%
- growth inhibition ([12]; at 11.0 µM): -6%
- growth inhibition ([12]; at 33.0 µM): -17%
- growth inhibition ([12]; at 100.0 µM): -7%
- growth inhibition ([13]; at 1.2 µM): 3%
- growth inhibition ([13]; at 3.7 µM): 5%
- growth inhibition ([13]; at 11.0 µM): 5%
- growth inhibition ([13]; at 33.0 µM): 11%
- growth inhibition ([13]; at 100.0 µM): 41%
- growth inhibition ([14]; at 1.2 µM): -8%
- growth inhibition ([14]; at 3.7 µM): -9%
- growth inhibition ([14]; at 11.0 µM): -7%
- growth inhibition ([14]; at 33.0 µM): 10%
- growth inhibition ([14]; at 100.0 µM): 11%
- growth inhibition [15, 17]: 63%
- growth inhibition [15, 18]: 100% (active)
- growth inhibition ([15]; at 50.0 µM): 20.6%
- growth inhibition ([16]; at 1.2 µM): 2%
- growth inhibition ([16]; at 3.7 µM): -6%
- growth inhibition ([16]; at 11.0 µM): 5%
- growth inhibition ([16]; at 33.0 µM): 1%
- growth inhibition ([16]; at 100.0 µM): 2%
